# TGFb SMAD3 inh – TGF-b pathway inhibition; HepG2 CAGA-GFP TGF-b/SMAD3 reporter, GFP fluorescence, 18 h; TGF-beta stimulated, 500 pg/mL final; hit rate 1.2% among 410,000; AID 588855; Potency, µM (highest dose often 46.1 µM), for the others: at the top dose activity, negative = inhibition, hits mostly inhibitors; further: on the % scale 0 is the no-effect control and ±100 the full control effect; nearly all actives have a fitted effect of over 65% in size
#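 Smad-responsive CAGA-GFP expression was quantified in HEPG2 cells exposed to compounds and 500 pg/mL final TGF-beta for 18 h at 37 degrees C; unstimulated wells defined full inhibition.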
# ALOX12 inh – ALOX12 (human) lipoxygenase inhibition | Potency, µM (series often up to 108 µM), without a hit: at the top dose activity change, negative = inhibition, most hits filed as inhibitors | P18054 | purified 12hLO, xylenol orange hydroperoxide absorbance | hit rate 1.1% among 580,000; further: on the % scale 0 is the no-effect control and ±100 the full control effect
# Target sequence (P18054 whole entry, looked up): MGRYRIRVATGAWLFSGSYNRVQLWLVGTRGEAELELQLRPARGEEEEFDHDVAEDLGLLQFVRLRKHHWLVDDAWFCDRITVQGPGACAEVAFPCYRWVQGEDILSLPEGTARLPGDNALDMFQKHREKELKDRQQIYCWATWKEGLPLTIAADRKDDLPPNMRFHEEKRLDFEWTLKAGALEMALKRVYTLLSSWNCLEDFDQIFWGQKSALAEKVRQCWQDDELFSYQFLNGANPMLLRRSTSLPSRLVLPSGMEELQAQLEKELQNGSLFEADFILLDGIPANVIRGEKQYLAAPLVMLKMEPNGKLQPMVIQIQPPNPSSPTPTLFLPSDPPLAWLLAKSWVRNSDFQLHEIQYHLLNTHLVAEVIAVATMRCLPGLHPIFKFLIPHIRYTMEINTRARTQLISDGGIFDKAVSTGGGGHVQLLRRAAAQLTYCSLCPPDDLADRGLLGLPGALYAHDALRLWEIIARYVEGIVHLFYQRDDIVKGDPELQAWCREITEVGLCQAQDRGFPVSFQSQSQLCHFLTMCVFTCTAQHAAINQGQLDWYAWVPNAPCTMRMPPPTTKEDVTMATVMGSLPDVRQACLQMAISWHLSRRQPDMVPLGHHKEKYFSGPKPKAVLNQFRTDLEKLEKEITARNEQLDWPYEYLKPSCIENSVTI
#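 Purified human 12hLO at 150 nM in 25 mM Hepes, 0.01% Triton X-100, pH 7.0, preincubated 15 min at room temperature with compound. Reaction started with 40 uM arachidonic acid, 30 min at room temperature. Hydroperoxide measured by Fe-xylenol orange, 573/405 nm absorbance ratio.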
# ATXN viability – viability counter-screen for ATXN expression inhibitors. Potency, µM (titrated, usually from 56.7 µM), actives largely listed as cytotoxic. S2 cells (HEK-293 line with an ATXN2-luciferase reporter) viability, CellTiter-Fluor protease fluorescence, 24 h. hit rate 0.49% among 400,000; further: nearly all actives have a fitted effect of over 40% in size
# ATXN2 expr inh – inhibitors of ATXN2 expression; HEK-293 ATXN2-luciferase reporter, luminescence, 24 h; Potency, µM (series often up to 57 µM), for the others: at the top dose activity change, negative = inhibition, most hits filed as inhibitors; hit rate 0.72% among 360,000; further: on the % scale 0 is the no-effect control and ±100 the full control effect; nearly all actives have a fitted effect of over 55% in size
#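 ATXN2-luciferase reporter cells (luciferase flanked by upstream and downstream ATXN2 gene portions) were treated 24 h at 37 °C with compounds at up to 57 uM. SteadyGlo luminescence gave expression; GF-AFC fluorescence gave viability.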
# HepG2 tox-1 – counter-screen for TGF-b inhibitors: cytotoxicity in HepG2 cells. hit rate 0.76% among 410,000. HepG2 CAGA-GFP viability, ATP luminescence, 18 h. AID 588856. Potency, µM (doses to about 46.1 µM), for inactives: top-dose activity change, negative = cytotoxicity, most hits filed as cytotoxic
#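 HepG2 CAGA-GFP cells (1000/well, DMEM with 1% FBS) received compound, then TGF-beta at 500 pg/mL final, and were incubated 18 hours at 37 degrees C. Viability was read by CellTiter-Glo luminescence. Media-only wells were set as complete cell-killing and DMSO as no toxicity.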
# TGFb confirm – confirmation of TGF-b signaling inhibitors in HepG2 reporter cells. HepG2 CAGA-GFP TGF-b reporter, GFP fluorescence, 18 h; cells stimulated with TGF-beta, 500 pg/mL. shares compounds with TGFb SMAD3 inh. Potency, µM (series often up to 46.1 µM), for the others: at the highest dose activity, negative = inhibition, most hits filed as inhibitors. hit rate 63% among 1,600; further: on the % scale 0 is the no-effect control and ±100 the full control effect; nearly all actives have a fitted effect of over 65% in size
# HepG2 tox-2 – HepG2 cytotoxicity, TGF-b inhibitor counterscreen | shares compounds with TGFb SMAD3 inh | HepG2 CAGA-GFP viability, ATP luminescence, 18 h; cells stimulated with TGF-beta, 500 pg/mL | Potency, µM (top dose mostly 46.1 µM), for inactives: at the top dose activity, negative = cytotoxicity, most hits filed as inhibitors | hit rate 27% among 1,600 | AID 720535; further: on the % scale 0 is the no-effect control and ±100 the full control effect; nearly all actives have a fitted effect of over 70% in size
# CCL64 TGFb inh – orthogonal confirmation of TGF-b inhibitors in CCL64 cells. shares compounds with TGFb SMAD3 inh. CCL64 CAGA-GFP reporter, TGF-b stimulated, GFP fluorescence, 18 h. Potency, µM (series often up to 46.1 µM), for the others: at the highest dose activity, negative = inhibition, most hits filed as inhibitors. hit rate 41% among 1,600; further: nearly all actives have a fitted effect of over 65% in size
# TGFb COP inh – blocks TGF-b signaling in HepG2 COP reporter; shares compounds with TGFb SMAD3 inh; HepG2 COP-GFP TGF-b reporter, GFP fluorescence, 18 h; cells stimulated by added recombinant TGF-beta; Potency, µM (titrated, usually from 46.1 µM), for inactives: at the highest dose activity, negative = inhibition, hits mostly inhibitors; hit rate 3% among 1,600; further: nearly all actives have a fitted effect of over 70% in size
# Numbers without * were called inactive; i = inactive; ? = inconclusive; . = no result given; [ ] = dose if it differs, or a comment. A selection: hits, their analogues and other compounds. The true share with any hit is near 2.7%. The call rests on the fitted dose curve; in most records, active means well fitted curve in the direction sought with a large enough effect; inconclusive means small, poorly fitted or top-dose-only effect, or another doubt; inactive means no such curve, though single readings can be large; an effect the other way counts as inactive or inconclusive. Potency means the concentration at half of the fitted maximal effect.
SMILES,TGFb SMAD3 inh,ALOX12 inh,ATXN viability,ATXN2 expr inh,HepG2 tox-1,TGFb confirm,HepG2 tox-2,CCL64 TGFb inh,TGFb COP inh
O=C(CN1CCN(C(=O)c2ccc(OCC(F)(F)F)nc2)CC1)Nc1ccccc1Cl,.,0.6%,.,.,.,.,.,.,.
Clc1ccc2c(NCc3ccccn3)ccnc2c1,12.6µM*,0.0%,i,-28.8%,-29.7%,2.06µM*,-26.0%,8.2µM*,-1.1%
Cc1nn2c(=O)cc(CSc3n[nH]c(-c4ccccc4)n3)nc2s1,.,-25.8%,.,.,.,.,.,.,.
COc1ccc(S(=O)(=O)NC2CC3CCC2C3)cc1Br (centres undefined),-21.5%,0.7%,i,.,-1.8%,.,.,.,.
C(=C\c1ccccc1)/CN1CCN(C(c2ccnc3ccccc23)c2nnnn2-c2ccc3c(c2)OCCO3)CC1 (centres undefined),?,?,?,-16.7%,0.9%,14.6µM*,-26.8%,?,29.9%
COc1ccc(-c2nc(-c3ccc4c(c3)OCO4)[nH]c2-c2ccc(OC)cc2)cc1,-3.6%,-15.8%,?,-19.7%,-41.2%,23.1µM*,?,25.9µM*,63.1%
COc1ccc(/C=N/NC(=O)c2nc(-c3ccccc3)n(-c3ccccc3)n2)cc1,2.0%,-5.6%,i,2.9%,-6.5%,.,.,.,.
S=c1[nH]nc(COc2ccccc2)n1/N=C/c1ccc(Br)cc1,-26.5%,0.0%,i,.,-56.9%,.,.,.,.
CCCCOCCN(C)CC(=O)NCCCOC,.,3.0%,.,.,.,.,.,.,.
Cc1ccc(C(=O)NCC(NC(=O)c2ccc(C)nc2)C2CC2)cn1 (centres undefined),.,5.6%,.,.,.,.,.,.,.
O=C(CNc1ccccc1C(=O)NCc1ccco1)NC(=O)NCc1ccccc1,.,-34.9%,.,.,.,.,.,.,.
CC(=O)Nc1ccc(S(=O)(=O)N2CCN(Cc3nc4sc(C)c(C)c4c(=O)[nH]3)CC2)cc1,?,-4.4%,i,-11.7%,-7.3%,-6.0%,-11.0%,16.4%,-15.1%
O=C(NCCN1C(=O)S/C(=C\c2ccc(Cl)c(Cl)c2)C1=O)c1cnccn1,18.3%,12.7%,i,1.8%,3.9%,.,.,.,.
COc1ccc(NS(=O)(=O)c2ccc(N3CCCC3)c(N)c2)cc1,-4.5%,-5.1%,i,-18.2%,-5.3%,.,.,.,.
Cc1c(NC(=O)CN(c2cc(Cl)ccc2Cl)S(C)(=O)=O)c(=O)n(-c2ccccc2)n1C,.,-6.2%,.,.,.,.,.,.,.
CC[C@H](C)C1OC(=O)[C@@H](C)[C@@H](CC)NC(=O)[C@H](C)N(C)C(=O)C(C)(C)C(=O)C(C)NC(=O)[C@H](Cc2ccc(OC)cc2)N(C)C(=O)[C@H](C(C)C)N(C)C(=O)CNC(=O)[C@H](CC(C)C)N(C)C(=O)CNC1=O (some centres undefined),0.501µM*,.,?,?,4.0%,1.03µM*,?,1.3µM*,46.8%
O=C(CSc1nc2ccccc2s1)Nc1nc2ccccc2s1,.,-9.6%,.,.,.,.,.,.,.
CCn1c2ccccc2c2cc(NC(=O)c3cc(OC)c(OC)c(OC)c3)ccc21,0.794µM*,2.8%[57.4 µM],?,-3.5%,10.7%,0.366µM*,-28.7%,1.3µM*,16.5%
CCCCc1c(-c2ccccc2OC)ncn1Cc1cccc(OC)c1,.,0.3%,.,.,.,.,.,.,.
Cc1ccc2nc(/C(C#N)=C\c3ccc([N+](=O)[O-])o3)[nH]c2c1,?,-14.4%,.,5.62µM*,5.01µM*,16.4µM*,6.51µM*,4.61µM*,4.6%
COc1ccc(Nc2nnc(-c3ccc(C)cc3)c3ccccc23)cc1C(=O)N1CCCCC1,15.8µM*,-29.5%,?,?,-21.2%,-87.5%,?,?,45.3%
COc1ccc(Nc2nnc(-c3ccc(N4CCOCC4)c([N+](=O)[O-])c3)c3ccccc23)cc1,?,20.4%,i,3.8%,3.6%,4.11µM*,1.8%,?,22.8%
CCOc1ccc(CCN2C(=S)N([C@@H](CC(C)C)CN3CCC[C@@H]3CN3C(=S)NC[C@@H]3Cc3ccccc3)C[C@@H]2Cc2ccc(O)cc2)cc1,7.94µM*,?,i,-22.9%,-15.7%,?,?,?,27.1%
COc1cc(O)cc(O)c1C(=O)/C=C/c1ccccc1,14.1µM*,?,?,?,-29.2%,20.6µM*,?,?,21.2%
CCOc1ccc(/C=C2\SC(=S)NC2=O)cc1OC,15.1%,-8.7%,?,25.5%,-18.0%,.,.,.,.
Cc1cccc(CCN2C(Nc3ccccc3)=NC[C@@H]2CC(C)C)c1,6.31µM*,22.7%,?,?,0.8%,5.17µM*,?,?,86.9%
NC(=O)C1CCCN(c2nc(-c3cccs3)nc3ccccc23)C1 (centres undefined),.,-1.9%,.,.,.,.,.,.,.
CC(=O)Nc1ccc(NC(=S)NC(=O)C2CC2)cc1,45.4%,0.0%,i,10.7%,2.7%,.,.,.,.
Cc1cc(NC(=O)COC(=O)C2(c3ccccc3)CC2)no1,.,-25.1%,.,.,.,.,.,.,.
COc1ccc(OCCN(C)C(=O)c2cn(C)c3ccccc23)cc1,.,18.4%,.,.,.,.,.,.,.
